Screening data from PubChem.
This is a sample that favours compounds with a hit; in the whole collection about 19% have one here.
IL1B secr inh: qHTS for Inhibitors of Inflammasome Signaling: IL-1-beta AlphaLISA Primary Screen | activity change, % at 57.5 µM | THP-1 LPS/ATP IL-1B secretion, AlphaLISA, 16 h; active compounds read low | 4.7% of 360,000 active | AID 743279, 2014; in the data active means activity change below about -50%; inconclusive means mostly about -30% to -49%
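Secreted IL-1B measured by AlphaLISA bead assay after 16 h compound exposure of THP-1 cells; compounds (final up to 57.5 uM) added 1 h before LPS (250 ng/mL) and ATP (1.25 mM) stimulation; lower signal means less secretion.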
ELG1 repair inh: qHTS screen for small molecules that inhibit ELG1-dependent DNA repair in human embryonic kidney (HEK293T) cells expressing luciferase-tagged ELG1. HEK293T ELG1-luciferase reporter, luminescence, 16 h; DNA damage induced by 5-fluorouridine. Potency, µM (titrated, usually from 46.1 µM), hits mostly inhibitors. 2.3% of 330,000 active. AID 504467, 2011; further: nearly all actives have a fitted effect of over 55% in size
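Quantitative HTS, concentration-response format. 2,000 cells/well co-treated with 5-fluorouridine and compound, 16 hr in 5% CO2 at 37 °C; ONE-Glo luminescence read after 30 min.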
HT1080NT lethal: qHTS for induction of synthetic lethality in tumor cells producing 2HG: qHTS for the HT-1080-NT fibrosarcoma cell line. HT-1080-NT fibrosarcoma viability, CellTiter-Glo ATP luminescence, 48 h. Potency, µM (doses to about 46.1 µM), actives largely listed as cytotoxic. 1.6% of 360,000 active;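 further: NT is the 2HG producing partner of a matched IDH1 knockdown line; nearly all actives have a fitted effect of over 55% in size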
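Viability by CellTiter-Glo luminescence after 48 h compound exposure at 37C of HT-1080-NT cells (750/well, RPMI, 5% FBS). % activity scaled between DMSO wells and medium-only wells, then curve-fitted and categorized by curve class.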
TDP1 cell noCPT: qHTS for Inhibitors of human tyrosyl-DNA phosphodiesterase 1 (TDP1): qHTS in cells in absence of CPT; 15% of 420,000 active; Potency, µM (doses to about 46.2 µM), usual class: inhibitors; DT40 Tdp1-/- hTDP1 cells, no CPT, ATP luminescence, 48 h; AID 686978, 2013; further: nearly all actives have a fitted effect of over 55% in size
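Readout: luminescence from CellTiter-Glo after 30 min in the dark at RT. Cells: DT40 Tdp1-/- with stable hTDP1, 400/well. Exposure: compounds alone, ≥48 hr, 37 °C.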
HT1080 IDH1KD tx: qHTS for induction of synthetic lethality in tumor cells producing 2HG: qHTS for the HT-1080-IDH1KD cell line | HT-1080 IDH1 knockdown viability, ATP luminescence, 48 h | Potency, µM (highest dose often 46.1 µM), most hits filed as cytotoxic | 2% of 360,000 active | AID 686971, 2013
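HT-1080-IDH1KD cells (IDH1 knocked down), 750/well in RPMI with 5% FBS, treated with compound 48 h at 37 degrees C. Viability by CellTiter-Glo luminescence, normalised to DMSO and no-cell wells; concentration-response curves classed.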
TDP1 cell CPT: qHTS for Inhibitors of human tyrosyl-DNA phosphodiesterase 1 (TDP1): qHTS in cells in presence of CPT. chicken DT40 Tdp1-/-;hTDP1 cells + 20 nM CPT, ATP luminescence, 48 h. Potency, µM (series often up to 46.2 µM), hits mostly inhibitors. 12% of 420,000 active; further: nearly all actives have a fitted effect of over 55% in size
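Chicken DT40 Tdp1-/- cells stably complemented with human TDP1 were seeded at 400 cells/well in medium containing 20 nM camptothecin, exposed to pin-transferred compounds, and grown at 37 °C for at least 48 hr. Viability was read as ATP luminescence.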
ELG1 FLuc counter: qHTS screen for small molecules that inhibit ELG1-dependent DNA repair: Hit Confirmation in Cell-Based Luciferin Assay; shares compounds with ELG1 repair inh; cell-free firefly luciferase luminescence counter-screen, ViewLux; Potency, µM (highest dose often 46.1 µM), usual class: inhibitors; 3% of 350 active; AID 624247, 2012
ELG1 Luc conf: HTS assay for small molecules that inhibit ELG1-dependent DNA repair in human embryonic kidney (HEK293T) cells expressing luciferase-tagged ELG1: Hit Confirmation; shares compounds with ELG1 repair inh; HEK293T ELG1-luciferase levels, luminescence; cells co-treated with 5-fluorouridine; Potency, µM (titrated, usually from 46.1 µM), actives largely listed as inhibitors; 68% of 670 active; further: nearly all actives have a fitted effect of over 55% in size
Target sequence (Q96QE3 whole entry, looked up): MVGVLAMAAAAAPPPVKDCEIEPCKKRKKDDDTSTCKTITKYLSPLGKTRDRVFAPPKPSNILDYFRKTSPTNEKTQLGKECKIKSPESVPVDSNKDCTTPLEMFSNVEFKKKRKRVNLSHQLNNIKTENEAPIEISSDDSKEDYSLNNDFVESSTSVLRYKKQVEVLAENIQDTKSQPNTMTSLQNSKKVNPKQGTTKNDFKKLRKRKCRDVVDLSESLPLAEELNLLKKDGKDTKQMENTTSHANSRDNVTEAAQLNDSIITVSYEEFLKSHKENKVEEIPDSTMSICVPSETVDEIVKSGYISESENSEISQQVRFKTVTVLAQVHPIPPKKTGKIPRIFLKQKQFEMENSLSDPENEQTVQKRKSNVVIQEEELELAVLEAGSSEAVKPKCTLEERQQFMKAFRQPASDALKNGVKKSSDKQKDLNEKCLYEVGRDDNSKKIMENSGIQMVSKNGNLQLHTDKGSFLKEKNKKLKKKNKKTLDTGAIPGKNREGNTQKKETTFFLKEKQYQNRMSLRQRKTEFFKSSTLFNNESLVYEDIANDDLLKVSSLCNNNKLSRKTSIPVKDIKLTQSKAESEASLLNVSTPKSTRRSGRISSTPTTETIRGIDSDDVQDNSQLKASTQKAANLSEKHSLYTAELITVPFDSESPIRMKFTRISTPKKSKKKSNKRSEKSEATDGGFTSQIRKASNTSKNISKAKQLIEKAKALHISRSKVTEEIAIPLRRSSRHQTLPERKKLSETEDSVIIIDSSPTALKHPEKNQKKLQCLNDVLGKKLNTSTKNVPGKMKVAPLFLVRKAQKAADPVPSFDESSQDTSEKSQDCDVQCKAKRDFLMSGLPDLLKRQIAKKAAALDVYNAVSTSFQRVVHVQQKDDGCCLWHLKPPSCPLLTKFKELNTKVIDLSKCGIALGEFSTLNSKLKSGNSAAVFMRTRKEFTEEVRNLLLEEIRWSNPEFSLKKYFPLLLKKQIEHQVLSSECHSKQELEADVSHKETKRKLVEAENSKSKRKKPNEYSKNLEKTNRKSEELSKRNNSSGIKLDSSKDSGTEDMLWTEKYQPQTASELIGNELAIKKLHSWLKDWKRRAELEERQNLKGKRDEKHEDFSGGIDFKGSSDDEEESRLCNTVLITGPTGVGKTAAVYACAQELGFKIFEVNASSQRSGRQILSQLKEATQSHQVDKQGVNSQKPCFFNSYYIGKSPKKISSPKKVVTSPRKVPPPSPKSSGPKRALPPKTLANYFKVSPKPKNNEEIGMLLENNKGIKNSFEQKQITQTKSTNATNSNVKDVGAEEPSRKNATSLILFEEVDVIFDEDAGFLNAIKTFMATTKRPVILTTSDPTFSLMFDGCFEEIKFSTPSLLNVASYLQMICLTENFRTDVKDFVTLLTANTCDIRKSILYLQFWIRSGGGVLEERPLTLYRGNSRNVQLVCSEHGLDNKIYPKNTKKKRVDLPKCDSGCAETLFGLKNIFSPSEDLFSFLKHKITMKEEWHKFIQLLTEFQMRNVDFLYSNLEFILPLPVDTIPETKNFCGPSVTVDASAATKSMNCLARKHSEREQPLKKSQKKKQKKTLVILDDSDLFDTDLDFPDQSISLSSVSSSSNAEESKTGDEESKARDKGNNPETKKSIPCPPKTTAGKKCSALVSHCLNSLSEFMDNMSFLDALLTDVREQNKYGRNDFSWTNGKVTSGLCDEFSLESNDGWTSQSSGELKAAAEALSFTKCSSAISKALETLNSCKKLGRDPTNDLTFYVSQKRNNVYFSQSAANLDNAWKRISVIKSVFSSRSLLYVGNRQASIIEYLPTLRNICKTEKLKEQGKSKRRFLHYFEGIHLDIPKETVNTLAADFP
ELG1-Luc MMS: inhibits ELG1-dependent repair under MMS stimulation in HEK293T cells | shares compounds with ELG1 repair inh | HEK293T luciferase-tagged ELG1 level, MMS stimulated | Potency, µM (top dose mostly 46.1 µM), actives largely listed as inhibitors | 53% of 670 active | AID 624249; further: nearly all actives have a fitted effect of over 60% in size
ELG1 5FU viab: qHTS screen for small molecules that inhibit ELG1-dependent DNA repair: Hit Confirmation with 5FU Viability | shares compounds with ELG1 repair inh | cell viability with 5-FU, ELG1-dependent repair | Potency, µM (highest dose often 46.1 µM), usual class: cytotoxic | 670 tested, under 10 active | AID 624250, 2012;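 further: ELG1-luc HEK293T cells cotreated with 5-fluorouridine at 10 µM final; viability measured 16 h after compound addition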
ELG1 MMS cell: qHTS screen for small molecules that inhibit ELG1-dependent DNA repair: Hit Confirmation with MMS Viability. shares compounds with ELG1 repair inh. Potency, µM (doses to about 46.1 µM), hits mostly cytotoxic. 33% of 670 active. Cell viability with MMS, ELG1-dependent DNA repair;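 further: ELG1-luc HEK293T cells co-treated with 10 µM MMS; viability read 16 h after compound addition; nearly all actives have a fitted effect of over 60% in size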
Cell viab unstim: qHTS screen for small molecules that inhibit ELG1-dependent DNA repair: Hit Confirmation with Unstimulated Viability Assay; Potency, µM (series often up to 45.9 µM), most hits filed as cytotoxic; shares compounds with ELG1 repair inh; AID 624252, 2012; 8% of 900 active; cell viability counter-screen, unstimulated, luminescence;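 further: compound exposure lasted 16 hours before reading; nearly all actives have a fitted effect of over 55% in size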
FLuc biochem: qHTS screen for small molecules that inhibit ELG1-dependent DNA repair: Hit Confirmation in Biochemical Luciferin Assay | shares compounds with ELG1 repair inh | purified firefly luciferase, luminescence counter-screen | Potency, µM (highest dose often 57.5 µM), usual class: inhibitors | 10% of 350 active | AID 624253, 2012
Numbers stand for hits; 0 = inactive; ? = inconclusive; - = no result shown. Unless noted, the call rests on the fitted dose curve; in most records, active means well fitted curve in the direction sought with a large enough effect; inconclusive means small, poorly fitted or top-dose-only effect, or another doubt; inactive means no such curve, though single readings can be large; an effect the other way counts as inactive or inconclusive.

SMILES	IL1B secr inh	ELG1 repair inh	HT1080NT lethal	TDP1 cell noCPT	HT1080 IDH1KD tx	TDP1 cell CPT	ELG1 Luc conf	ELG1-Luc MMS	ELG1 5FU viab	ELG1 MMS cell	Cell viab unstim	others
COc1ccc(CN2CCN(CC(=O)Nc3ccccc3C(=O)NC3CC3)CC2)cc1F	0	2.59µM	0	0	0	0	7.05µM	?	?	0	0
C[C@H](CO)N1C[C@H](C)[C@@H](CN(C)C(=O)Nc2ccc(C(F)(F)F)cc2)Oc2c(NC(=O)Cc3ccccc3)cccc2C1=O	?	?	0	0	0	0	2.5µM	0	?	0	0
O=C(NC1c2ccccc2Oc2ccccc21)c1ccc([N+](=O)[O-])cc1	0	-	0	0	0	0	-	-	-	-	-
COc1ccccc1CN1CCC(n2cc(C(=O)N3CCCCC3)nn2)CC1	-	-	-	0	-	0	-	-	-	-	-
OC[C@@H]1CN(CCN2CCOCC2)C[C@H](n2cnc3c(N4CCOCC4)ncnc32)O1	0	-	0	0	0	0	-	-	-	-	-
COc1ccc(-n2c(C)c(C(C)=O)c3cc(O)ccc32)cc1	0	0.82µM	0	-	0	-	0.889µM	?	0	?	0	ELG1 FLuc counter=?;FLuc biochem=0
COc1ccc(Nc2nnc(SCC3CCCCO3)s2)cc1 (stereo not given)	0	0	0	0	0	0	-	-	-	-	-
CCOC(=O)c1[nH]c(C)c(CCC(=O)NCc2cccc(C)c2)c1C	-	-	-	?	-	0	-	-	-	-	-
Cc1ccc(-c2nc(NC(=O)c3cc(C(C)(C)C)nn3C)sc2C)cc1Cl	0	4.61µM	0	?	0	?	?	0	0	?	?
COc1cc(/C=N/NC(=O)c2ccc(CN3c4cccc5cccc(c45)S3(=O)=O)cc2)cc(OC)c1O	0	3.3µM	0	16µM	0	?	3.5µM	22µM	?	25µM	?
C=CCc1c(OC(C)=O)c2ccccc2n(C)c1=O	0	3.26µM	0	0	0	0	?	7.05µM	0	9.96µM	?
O=C(C1CC(=O)N(c2ccc(F)cc2)C1)N1CCCCCC1 (stereo not given)	0	0	0	0	0	0	-	-	-	-	-
COc1ccc(CC(=O)NCC(=O)Nc2ccccc2Br)cc1	0	0	0	0	?	0	-	-	-	-	-
CCCNC(=O)C(=O)Nc1ccc2c(c1)N(S(=O)(=O)c1cccs1)CCC2	0	3.26µM	?	23.1µM	?	14.6µM	15.8µM	5.6µM	?	?	0
Cc1sc2ncnc(N3CCC(C(=O)Nc4ccc(S(N)(=O)=O)cc4)CC3)c2c1C	0	4.1µM	0	15µM	0	?	7.1µM	20µM	?	0	?
CNC(=O)/C=C1\NC(C)(C)Cc2ccccc21	0	0	?	0	?	0	-	-	-	-	-
COc1ccc2c(c1)c(CC(=O)Nc1cccc(S(N)(=O)=O)c1)c(C)n2C(=O)c1ccc(Cl)cc1	0	18µM	?	?	?	?	14µM	18µM	?	?	?	ELG1 FLuc counter=0;FLuc biochem=0
CC(C)=Cc1c(O)nc2ccccn2c1=O	0	0	0	0	0	0	-	-	-	-	-
Cc1ccc(C)c(NC(=S)N2CCC(NC(=O)c3ccc(F)cc3)CC2)c1	0	0	0	0	0	0	-	-	-	-	-
